# Screens as filed in PubChem BioAssay.
# A selection: hits, their analogues and other compounds. The true share with any hit is near 3.5%.
# PPC-1+TRAIL kill: kills PPC-1 cancer cells in the presence of TRAIL; actives 0.41% (n = 220,000); PPC-1 cells + TRAIL, ATPLite viability luminescence; cell killing (% activity), % at 4 µM or 5 µM;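 active = cell killing above 50% in the first pass at 4 µM, then a duplicate retest at 5 µM averaging 50% or more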;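 note: plate controls were cells with TRAIL plus DMSO for no effect and medium-only wells lacking cells for full effect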
# Platelet DG rel: modulates dense granule release in human platelets; human platelet-rich plasma, SFLLRN dense granule ATP release, luminescence; inhibition, %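 (compounds screened at 7.5 µM in platelet-rich plasma)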; actives 0.22% (n = 300,000); AID 1663;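 active = mean replicate score, as percent of positive control, at or above 50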
# HSP90 inh: inhibitors of HSP90 luciferase refolding in rabbit reticulocyte lysate; inhibition, % at 5.6 µM; actives 0.91% (n = 290,000); luciferase refolding luminescence, 3 h;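 active = inhibition above the screen-wide mean plus 3 SD, computed separately per campaign, cut at about 16% in these data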;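 note: 0% = DMSO wells and 100% = 60 µM geldanamycin wells; inhibitors lower the luminescence because luciferase stays unfolded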
# TROY NFkB inh: TROY signaling inhibition | inhibition, % at 10 µM | Q293 LMP1-TROYcd NF-kB luciferase reporter, 4 h | actives 0.98% (n = 360,000);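 active = compounds whose plate-normalised and pattern-corrected inhibition of the luciferase reporter signal at the single screening dose is 50% or more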
# TRAIL sens C8: sensitizes caspase-8 expressing cells to TRAIL; NB7+C8 cells + TRAIL, ATPlite viability luminescence; inhibition (viability loss, TRAIL sensitization), % at 10 µM; actives 1% (n = 360,000); AID 624354;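 active = compounds causing at least 50% loss of cell viability in the single-dose screen, relative to plate controls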
# TWEAK Fn14 block: blocks TWEAK-Fn14 interaction in a reporter cell assay. inhibition, % at 10 µM. AID 1159606. TWEAK-stimulated Fn14 reporter cells, luciferase luminescence, 8 h. actives 2% (n = 360,000); in the data active = inhibition above about 50%
# HSP90 confirm: HSP90 inhibition, confirmation assay | shares compounds with HSP90 inh | rabbit reticulocyte lysate, luciferase refolding luminescence, 3 h | inhibition, % at 5.9 µM | actives 64% (n = 2,300); in the data active = inhibition above about 18%;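 note: 0% = vehicle wells and 100% = reference inhibitor wells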
# FLuc counter: blocks native firefly luciferase in HSP90 counter-screen; shares compounds with HSP90 inh; purified native firefly luciferase, luminescence; inhibition, % at 5.9 µM; actives 48% (n = 2,300); AID 1847;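 active = inhibition above the mean inhibition of all tested sample wells plus 3 SD, cut at about 10% in these data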;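 note: 0% = DMSO with luciferase and 100% = wells lacking luciferase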
# Target sequence (P08659 whole entry, looked up): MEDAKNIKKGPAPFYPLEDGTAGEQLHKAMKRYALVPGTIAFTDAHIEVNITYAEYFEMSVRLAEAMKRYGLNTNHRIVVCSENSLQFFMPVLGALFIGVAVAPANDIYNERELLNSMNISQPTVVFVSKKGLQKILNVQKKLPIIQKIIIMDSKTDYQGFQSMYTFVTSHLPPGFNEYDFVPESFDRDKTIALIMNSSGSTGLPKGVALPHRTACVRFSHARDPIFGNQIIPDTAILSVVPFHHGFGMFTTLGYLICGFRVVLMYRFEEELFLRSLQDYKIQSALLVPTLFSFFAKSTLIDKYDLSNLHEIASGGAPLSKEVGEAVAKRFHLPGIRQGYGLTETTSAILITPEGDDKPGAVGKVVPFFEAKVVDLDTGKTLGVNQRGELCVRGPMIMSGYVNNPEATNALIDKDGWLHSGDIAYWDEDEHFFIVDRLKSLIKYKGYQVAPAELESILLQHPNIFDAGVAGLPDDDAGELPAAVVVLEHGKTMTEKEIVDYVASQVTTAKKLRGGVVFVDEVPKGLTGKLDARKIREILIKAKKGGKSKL
# The depositor's hits bear a star; · = no result given.
SMILES,PPC-1+TRAIL kill,Platelet DG rel,HSP90 inh,TROY NFkB inh,TRAIL sens C8,TWEAK Fn14 block,HSP90 confirm,FLuc counter
CC(=O)Nc1ccc(S(=O)(=O)NCCCN2CCOCC2)cc1,·,-3,2,25,-11,39,·,·
CCc1ccc(/C=C2\SC(=S)N(CCCC(=O)Nc3ccccn3)C2=O)cc1,7,-2,28*,72*,63*,41,32*,-16
COc1ccc(N(C(C)C(=O)Nc2ccc(S(=O)(=O)N3CCCCC3)cc2)S(C)(=O)=O)cc1 (stereo not drawn),·,4,18*,12,14,0,-6,-13
O=C(O)c1ccc(-c2nnc(-c3ccc([N+](=O)[O-])cc3)o2)cc1,·,8,4,-2,-3,4,·,·
CCCc1ccc(C(=O)O/N=C(\N)c2ccccn2)cc1,·,77*,78*,83*,89*,99*,75*,89*
O=C(O)c1ccc(N/N=C/c2ccc3c(c2)OCO3)cc1,4,86*,82*,82*,31,102*,94*,88*
Brc1ccc(OCCN2CCOCC2)cc1,·,-4,-4,-1,3,-15,·,·
CCN1CCN(CC(O)COc2ccc(Cl)cc2)CC1 (stereo not drawn),26,-6,4,12,-3,4,·,·
O=C(O)c1cc(N/N=C/c2ccc3c(c2)OCCO3)ccc1Cl,6,·,39*,11,-13,-13,87*,82*
Nc1c(-c2ccc(Cl)cc2)cnn1-c1ccccc1,·,37,11,-30,41,-14,·,·
COc1ccc(-c2cc(CNC(C)=O)on2)cc1,0,0,3,1,-7,1,·,·
C/C(=N\NC(=O)CNC(=O)C1COc2ccccc2O1)c1ccco1 (stereo not drawn),·,0,-2,1,-4,6,·,·
O=C(OCC(=O)N1CCCCCC1)c1ccc[nH]c1=O,·,·,·,0,-9,3,·,·
Clc1ccc(OCCN2CCOCC2)cc1,·,2,18*,-5,6,-20,-5,-5
COc1ccc(NC2=C(C(C)=O)C(c3ccc(OC)cc3)C(C(C)=O)C(C)(O)C2)cc1 (stereo not drawn),-1,-3,31*,15,-20,25,4,1
Nc1ccccc1C(=O)Nc1cccc(C(=O)O)c1,-26,-4,33*,-10,-4,2,42*,21*
O=C(NCc1ccccn1)c1cccn1-c1ncc(C(F)(F)F)cc1Cl,3,4,41*,-4,-4,16,3,-1
CC(=O)c1ccc(OCCCC(=O)Nc2nnc(C3CC3)s2)cc1,·,·,·,-4,-2,-14,·,·
Cc1ccc(C(=O)NCc2ccc(N3CCN(C)CC3)cc2)cc1C,·,-2,22*,2,0,5,0,-9
Oc1ccccc1-c1nc2c3ccccc3c3ccccc3c2[nH]1,14,·,-2,0,3,-4,·,·
CCCCCNC(=O)C1CCC(Cn2c(=S)[nH]c3ccccc3c2=O)CC1 (stereo not drawn),·,4,-2,12,8,10,·,·
O=C(CN1C(=O)c2ccccc2S1(=O)=O)c1ccccc1Cl,·,-5,53*,85*,46,102*,76*,-15
C=CCn1c(SCC(=O)NCCOC)nnc1-c1cc2c(s1)CCC(CC)C2 (stereo not drawn),14,-3,52*,-23,13,-25,2,-12
Cc1nc(N)sc1-c1csc(NCc2ccccc2)n1,15,·,56*,-8,-13,1,6,-5
Cc1ccc(-n2nc3c(c2NC(=O)c2cccs2)CS(=O)(=O)C3)c(C)c1,·,1,86*,-4,-13,9,-2,-1
SMILES,PPC-1+TRAIL kill,Platelet DG rel,HSP90 inh,TROY NFkB inh,TRAIL sens C8,TWEAK Fn14 block,HSP90 confirm,FLuc counter
Cc1ccccc1C(=O)N1CCC(C(=O)NC2CCCCCC2)CC1,·,1,20*,-5,17,4,-2,-9
Cc1c(C)c2ccc(OCC(=O)Nc3ccccn3)c(C)c2oc1=O,·,52*,96*,82*,93*,103*,100*,91*
COc1ccccc1-c1cc(C(F)(F)F)nc(S(=O)(=O)CCCC(=O)O)n1,13,1,6,14,-16,28,·,·
CCCc1[nH]n(-c2nc3ccccc3s2)c(=O)c1C=NCCCOC,5,1,2,-19,-10,-6,·,·
Cc1c(Cl)cccc1-c1ccc(/C=N/n2cnnc2)o1,-18,1,1,-6,-15,1,·,·
COc1cc2nc(N(C)C)nc(N)c2cc1OC,4,-2,0,-32,1,-33,·,·
Cc1ccc(C2C(=O)c3ccccc3C2=O)cc1,·,4,-3,-9,-5,10,·,·
CCN(CC)c1ccc(C2Nc3cccc4cccc(c34)N2)cc1,·,10,57*,-46,15,-2,2,-7
COC(=O)[C@H](CC(C)C)NC(=O)Cn1cnc2c(SC)nc(N)nc21,·,·,·,6,6,19,·,·
CC(C)N1CC(C(=O)Nc2ccc(S(=O)(=O)N3CCCCC3)cc2)CC1=O (stereo not drawn),·,0,26*,33,0,3,-5,-11
COc1ccc(-c2csc(/C(C#N)=C\c3ccc(OC)c([N+](=O)[O-])c3)n2)cc1,-4,-15,3,-10,3,-32,·,·
COc1ccc(-c2nsc3c(N4CCCC4)ncnc23)cc1,5,11,29*,66*,81*,95*,60*,42*
COc1ccc(S(=O)(=O)n2ccnc2C)c(C)c1C,·,-1,-3,-9,-9,-7,·,·
Cc1cc(C)c2nc(NC(=O)c3ccco3)sc2c1,·,-1,18*,15,35,59*,39*,33*
Cc1cccc(C)c1OCC(=O)Nc1cccc(C(=O)O)c1,20,-3,23*,-60,2,-14,36*,30*
Cc1ccccc1OCC(=O)N(CC(C)C)c1c(N)n(CC(C)C)c(=O)[nH]c1=O,23,24,45*,-15,-12,-2,-2,-2
COc1cc(C(O)c2nc(-c3cccc(C(C)C)c3)cs2)ccc1F (stereo not drawn),·,·,·,12,-4,15,·,·
COc1ccc(-n2ncc3c(NCC4CCCO4)ncnc32)cc1 (stereo not drawn),36,-1,9,-31,31,39,·,·
CCOc1ccccc1NC(=O)C1CCCN(S(=O)(=O)c2ccc3c(c2)CCCN3C(C)=O)C1 (stereo not drawn),·,·,·,8,-1,-27,·,·
Cc1ccc(NC(=O)C2(N(CC(C)C)C(=O)Cn3nnnc3N)CCCCC2)cc1,-9,1,2,6,-19,11,·,·
COC(=O)c1ccc(NC(=S)N2CCCC2)cc1,15,-2,-2,8,-8,-9,·,·
